{
  "source": "PubChem BioAssay (NCATS)",
  "note": "Records with an inconclusive call do not appear. Unmarked numbers belong to inactive results. Activity calls are given as the source filed them. Calls follow the shape of the dose curve; as a rule, active = well fitted inhibition curve with a large enough effect in the signal ratio, with a control signal flat (not every such curve was filed as active); inconclusive = small, poorly fitted or top-dose-only effect, or effect the other way, or a change in a side signal; inactive = flat fitted curve, though single readings scatter; the % refers to the signal ratio. % is scaled to controls: 0 for no effect and ±100 for the full control effect.",
  "data": [
    {"molecular_target": "Glucocorticoid receptor (Homo sapiens) (UniProt P04150)", "sequence (P04150 whole entry, looked up)": "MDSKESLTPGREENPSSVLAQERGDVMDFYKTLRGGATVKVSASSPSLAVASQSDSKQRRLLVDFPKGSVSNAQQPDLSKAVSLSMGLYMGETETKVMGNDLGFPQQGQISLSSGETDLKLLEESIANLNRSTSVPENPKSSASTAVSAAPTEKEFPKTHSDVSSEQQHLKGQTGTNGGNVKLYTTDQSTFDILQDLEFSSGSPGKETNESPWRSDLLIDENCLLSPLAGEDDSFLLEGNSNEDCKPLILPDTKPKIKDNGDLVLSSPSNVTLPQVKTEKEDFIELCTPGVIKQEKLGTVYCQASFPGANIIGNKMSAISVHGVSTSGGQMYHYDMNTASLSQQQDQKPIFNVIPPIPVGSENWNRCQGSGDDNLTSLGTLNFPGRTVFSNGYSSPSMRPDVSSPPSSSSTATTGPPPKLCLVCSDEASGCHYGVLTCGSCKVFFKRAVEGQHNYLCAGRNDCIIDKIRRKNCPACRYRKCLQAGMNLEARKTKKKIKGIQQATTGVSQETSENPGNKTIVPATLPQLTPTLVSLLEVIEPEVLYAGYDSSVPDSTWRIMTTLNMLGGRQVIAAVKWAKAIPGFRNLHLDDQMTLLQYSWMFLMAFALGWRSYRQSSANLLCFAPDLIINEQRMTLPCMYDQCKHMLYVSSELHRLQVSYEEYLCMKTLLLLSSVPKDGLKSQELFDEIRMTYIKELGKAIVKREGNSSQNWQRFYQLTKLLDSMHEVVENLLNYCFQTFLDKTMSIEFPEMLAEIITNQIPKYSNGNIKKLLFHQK", "assay": "qHTS assay for small molecule antagonists of glucocorticoid receptor signaling (AID 588533)", "settings": "HeLa MMTV-bla, GRE beta-lactamase ratio, antagonist mode, 18 h; series mostly up to 76.8 µM; activity change, negative = inhibition: at the top concentration", "source_text": "NIH Chemical Genomics Center [NCGC] U.S. Environmental Protection Agency [EPA] National Institutes of Environmental Health Sciences [NIEHS] National Toxicology Program [NTP] NCGC Assay Overview The Glucocorticoid receptor (GR), a nuclear receptor subfamily member and its natural ligands includes […] etc. The GR is a validated drug target for inflammation. GR ligands such as dexamethasone are clinically available as anti-inflammatory drugs. Glucocorticoids implicate a role in carbohydrate, protein and lipid metabolisms and programmed cell death. They are also a component of many chemotherapy regimens for the treatment of leukemias, lymphomas, and myelomas because of their role in the induction of apoptosis.\nNCGC Assay Protocol Summary Using a beta-lactamase reporter-gene under control of glucocorticoid response element (GRE), a cell-based assay [CellSensor MMTV-bla HeLa cell line assay developed by Invitrogen] was used to measure GR ligands signaling. CellSensor MMTV-bla HeLa cells were used with assay medium containing 1% charcoal/dextran treated FBS, 0.1 mM NEAA, 1 mM sodium pyruvate and 25mM HEPES. The assay was performed in clear bottom black Greiner 1536-well plates. Library compounds were measured for their ability to inhibit the reporter gene activity. Compounds were screened in a titration series in 1536-well format. […] Data was normalized relative to Dexamethasone control (2 nM, 100%), and DMSO only wells (basal, 0%). Concentration-response titration points for each compound were fitted to the Hill equation yielding concentrations of half-maximal inhibition (IC50) and maximal response (efficacy) values. qHTS protocol for GR beta-lactamase assay in antagonist mode [Step] [Parameter] [Value] [Description] 1. Reagent; 5 uL; 1500 cells/well 2. Incubation; 37 C for 3-5 hrs 3. Compounds; 23 nL; 0.59 nM to 92 uM 4. […] Agonist (Stimulator); 1uL; Dexamethasone at 2 nM (final) concentration 6. Incubation; 37 C for 18 hrs 7. Detection reagent; 1 uL of CCF4-dye 8. Incubation; RT for 2 hrs 9. Detection; Fluorescence; Envision plate reader", "units": {"activity change, negative = inhibition": "%"}, "values": [
      {"smiles": "CCCNC(=O)NS(=O)(=O)c1ccc(Cl)cc1", "activity change, negative = inhibition": -14},
      {"smiles": "CCCCC1C(=O)N(c2ccccc2)N(c2ccccc2)C1=O", "Potency": "inactive"},
      {"smiles": "O=C1NC(=O)C(c2ccccc2)(c2ccccc2)N1", "Potency": "inactive"},
      {"smiles": "CC(=O)N[C@@H](CS)C(=O)O", "activity change, negative = inhibition": 16.6},
      {"smiles": "O=c1cc(-c2ccc(O)cc2)oc2cc(O)cc(O)c12", "Potency": "31.6 µM (active)"},
      {"smiles": "CC/C(=C(\\c1ccccc1)c1ccc(OCCN(C)C)cc1)c1ccccc1", "activity change, negative = inhibition": -27.4},
      {"smiles": "CC(C)OC(=O)C(C)(C)Oc1ccc(C(=O)c2ccc(Cl)cc2)cc1", "activity change, negative = inhibition": 13.1},
      {"smiles": "O=c1[nH]cnc2c1ncn2[C@H]1CC[C@@H](CO)O1", "activity change, negative = inhibition": 7.52},
      {"smiles": "O=C(O)c1cc(-c2ccccc2)nc2ccccc12", "activity change, negative = inhibition": 9.83},
      {"smiles": "CC(=O)c1ccc(S(=O)(=O)NC(=O)NC2CCCCC2)cc1", "Potency": "inactive"},
      {"smiles": "O=c1c(-c2ccc(O)cc2)coc2cc(O)ccc12", "activity change, negative = inhibition": -23.2}
    ]}
  ]
}
